For 17 molecules, Potency results are on record in PubChem BioAssay (Tox21).

Records with an inconclusive call do not appear. A call without a number means that no potency is given here. The source made the active and inactive calls. Calls come from the whole dose curve; as a rule, active = well fitted activation curve with a large enough effect in the repeat runs; inconclusive = weak or mixed curves; inactive = flat fitted curve, though single readings scatter.
Potency is the fitted concentration of half-maximal effect.

In this assay the target is Nuclear receptor subfamily 1 group I member 2 (Homo sapiens) (UniProt O75469). The assay can be described thus: Human pregnane X receptor (PXR) activation by small molecules, qHTS assay (AID 1346985). Note: nearly all actives have a fitted effect of over 40% in size. To be noted: DPX-2 HepG2 CYP3A4-luciferase, 24 h; series mostly up to 38.3 µM. The essentials: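 DPX-2 cells (HepG2 co-transfected with a PXR response element and a CYP3A4-promoter luciferase construct) were seeded at 2,000 per well, rested 5 hr at 37C, then exposed to DMSO-dissolved compounds for 24 hr. Activation was read as luciferase luminescence.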
A general note: qHTS replaces the single test concentration by a dilution series.
Turning to `CC1=CCC(C(C)(C)O)CC1` (configuration not stated), the Potency entry was “inactive”.
For `CC(=O)Oc1ccccc1C(=O)Nc1ncc([N+](=O)[O-])s1` the value was “inactive”; for `Cc1cccc(N(C)C(=S)Oc2ccc3ccccc3c2)c1`, 8.91 µM (active).
For `COc1ccc(OC)c(C(O)CNC(=O)CN)c1` (configuration not stated) the value was “inactive”.
Then `O=CCCCC=O`, with “inactive”; and `COc1ccc(C(=O)CC(=O)c2ccc(C(C)(C)C)cc2)cc1`, with “inactive”.
Turning to `Cc1[nH]c(=O)c(C#N)cc1-c1ccncc1`, the Potency result was “inactive”.
Then `C#C[C@]1(O)CC[C@H]2[C@@H]3CCC4=Cc5oncc5C[C@]4(C)[C@H]3CC[C@@]21C`, with “inactive”; and `Nc1ncnc2nc[nH]c12`, with “inactive”; and `O=C(COc1ccc(Cl)cc1)N1CCN(Cc2ccc3c(c2)OCO3)CC1`, with “inactive”.
Regarding `Cc1c(C(N)=O)cc([N+](=O)[O-])cc1[N+](=O)[O-]`, the Potency result was “inactive”.
For the molecule `C[Si](C)(C)O[Si](C)(C)C`, the Potency entry was “inactive”.
For `CN(C)CCN(Cc1cccs1)c1ccccn1` the value was “inactive”; for `O=C(/C=C/c1ccccc1)OCc1ccccc1`, “inactive”.
Then `CCCC(=O)O`, with “inactive”; and `C[C@]12CC[C@H]3[C@@H](CCC4=CC(=O)CC[C@@]43C)[C@@H]1CC[C@@H]2C(=O)CO`, with “inactive”; and `OC[C@H]1O[C@@H]2O[C@H]3[C@H](O)[C@@H](O)[C@@H](O[C@H]4[C@H](O)[C@@H](O)[C@@H](O[C@H]5[C@H](O)[C@@H](O)[C@@H](O[C@H]6[C@H](O)[C@@H](O)[C@@H](O[C@H]7[C@H](O)[C@@H](O)[C@@H](O[C@H]8[C@H](O)[C@@H](O)[C@@H](O[C@H]1[C@H](O)[C@H]2O)O[C@@H]8CO)O[C@@H]7CO)O[C@@H]6CO)O[C@@H]5CO)O[C@@H]4CO)O[C@@H]3CO`, with “inactive”.
